NS1 function inh – influenza NS1 inhibition; Potency, µM (highest dose often 46.1 µM), inactives show at the highest dose activity, positive = more growth; 270,000 tested, 0.4% active; calls by dose curve; further: potency means the concentration at half of the fitted maximal effect; actives are rising curves; nearly all actives have a fitted effect of over 50% in size
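Compounds were scored for reversing the slow growth caused by influenza A NS1 in S. cerevisiae, measured by optical density at 600 nm. Assay medium contained 2% galactose at pH 6.0; NS1-free yeast of the same strain were the positive control.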
Shiga inhibitor – Shiga toxin inhibition; Vero cells, Shiga toxin protein synthesis inhibition reporter; inhibition, % at 38.7 µM; 290,000 tested, 9.2% active; AID 2315; in the data active means inhibition mostly above about 28%, no sharp cut-off; inactive means mostly below about 43%; further: 0% is about no effect
AmpC inh no detg – inhibitors of E. coli AmpC beta-lactamase without detergent; Potency, µM (series often up to 57.1 µM), without a hit: top-dose activity change, negative = inhibition, most hits filed as inhibitors; AmpC nitrocefin hydrolysis, absorbance 480 nm, 0.0001% Triton; 330,000 tested, 0.52% active;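 further: potency means the concentration at half of the fitted maximal effect; plate controls were no compound for no effect and no enzyme for full effect; nearly all actives have a fitted effect of over 20% in size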
Target sequence (P00811 whole entry, looked up): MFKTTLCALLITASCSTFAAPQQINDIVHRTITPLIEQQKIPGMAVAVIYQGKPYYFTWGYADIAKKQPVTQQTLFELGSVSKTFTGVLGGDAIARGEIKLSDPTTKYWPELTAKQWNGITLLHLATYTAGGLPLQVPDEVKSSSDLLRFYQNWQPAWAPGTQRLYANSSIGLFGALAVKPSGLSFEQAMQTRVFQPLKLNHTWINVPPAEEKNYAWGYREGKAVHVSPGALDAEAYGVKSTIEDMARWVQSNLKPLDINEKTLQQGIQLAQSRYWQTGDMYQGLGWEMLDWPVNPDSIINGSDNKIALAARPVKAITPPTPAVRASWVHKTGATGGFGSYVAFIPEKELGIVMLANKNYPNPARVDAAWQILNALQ
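AmpC (5.3 nM in the dispensed reagent) in 20 mM phosphate pH 7.0 with 0.01% (detergent screen) or 0.0001% Triton X-100 was preincubated with compounds for 15 min at room temperature. Nitrocefin was then added from an 800 uM solution, and hydrolysis was followed at 480 nm.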
AmpC detergent – inhibitors of E. coli AmpC beta-lactamase with detergent; P00811; AmpC hydrolysis of nitrocefin, absorbance 480 nm, 0.01% Triton; Potency, µM (titrated, usually from 114 µM), for the others: at the top dose activity change, negative = inhibition, hits mostly inhibitors; 370,000 tested, 0.041% active;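 further: potency means the concentration at half of the fitted maximal effect; 0% = no-compound wells and -100% = no-enzyme wells; nearly all actives have a fitted effect of over 25% in size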
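AmpC (5.3 nM in the dispensed reagent) in 20 mM phosphate pH 7.0 with 0.01% (detergent screen) or 0.0001% Triton X-100 was preincubated with compounds for 15 min at room temperature. Nitrocefin was then added from an 800 uM solution, and hydrolysis was followed at 480 nm.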
CHX counter – counter-screen hit for Shiga toxin inhibitors, cycloheximide; AID 2314; cell reporter, cycloheximide protein synthesis inhibition counterscreen; max response, %; 300,000 tested, 12% active; in the data active means max response mostly above about 13%, no sharp cut-off; inactive means mostly below about 14%; further: read at 38.3 µM for the half of the compounds with a filed dose; 0% is about no effect
Starred values were filed as active, the others as inactive; ? = inconclusive; / = no result given; [ ] = dose if it differs, or a comment. This is one part of a sample in which hits are shown more often than they occur. Unless noted, the call rests on the fitted dose curve; in most records, active means well fitted curve in the direction sought with a large enough effect; inconclusive means small, poorly fitted or top-dose-only effect, or another doubt; inactive means no such curve, though single readings can be large; an effect the other way counts as inactive or inconclusive.

SMILES | NS1 function inh | Shiga inhibitor | AmpC inh no detg | AmpC detergent | CHX counter
COc1ccc(NC(=O)c2ccc3c(c2)C(=O)N(CC2CCCO2)C3=O)cc1O (stereo not drawn) | 0% | 3 | -15% | ? | 11
CC(C)CNC(=O)c1ccc(NC(=O)c2cccs2)cc1 | 8% | 62* | -45% | 2% | 27*
COc1ccc(/C=C/C(=O)c2ccc(C)c([N+](=O)[O-])c2)cc1O | -64% | 79* | -19% | -12% | 46*
CCS(=O)(=O)N1CCC2(CC1)OC(=O)C(C)=C2C(=O)NCc1ccc(OC)c(OC)c1 | / | / | / | 4% | /
Cc1ccc(S(=O)(=O)Nc2ccc(NC(=O)/C=C/C(=O)O)cc2)cc1 | 10% | -23 | -19% | -3% | 6
Cc1noc(-c2ccc(CSCCC(=O)O)cc2)c1NC(=O)OC(C)c1ccccc1Cl (stereo not drawn) | / | 19 | / | / | -2
COc1cccc(CNC(=O)CSc2ncc(S(=O)(=O)c3ccc(Br)cc3)c(=O)[nH]2)c1 | / | / | / | 16% | /
CCN(CC)CCN1C(=O)C(O)=C(C(=O)c2cccs2)C1c1ccccn1 (stereo not drawn) | 9% | 21 | -7% | -4% | 20*
CC(=O)c1cccc(NC(=S)NC(=O)CC(C)(C)C)c1 | -2% | 30 | -23% | 2% | 20*
O=C(NCCC1=CCCCC1)c1ccc(Cl)c(S(=O)(=O)N2CCCCC2)c1 | -59% | 50 | -34% | -8% | 30
Clc1ccc(/C=N/Nc2ncnc3ccccc23)cc1Cl | -28% | 90* | -1% | -1% | 26*
O=C(COC(=O)Cc1ccc(-c2ccccc2)cc1)NCc1ccccc1 | -16% | 29 | -50% | -1% | 5
N#CC1=C(N)OC2=C(CCc3ccccc32)C1c1ccccc1Cl (stereo not drawn) | 22% | 13 | 3.5µM* | -6% | 20
O=C(CSCc1cc(=O)c2ccccc2[nH]1)Nc1cccc(C(F)(F)F)c1 | / | / | / | 8% | /
CCOC(=O)C(O)(c1ccc(NC(=O)NC2CCCCC2)cc1)C(F)(F)F (stereo not drawn) | 0% | 58 | -21% | -19% | 20*
CCOC(=O)c1c(C)[nH]c(C(=O)CSc2nnc(C3CC3)n2N)c1C | 4% | 30 | -13% | -4% | 17*
CCOc1ccccc1NS(=O)(=O)c1cccs1 | -5% | 1 | -9% | -14% | -3
COc1ccc(-c2nn(-c3ccccc3)cc2C(=O)O)cc1OC | 2% | 17 | -9% | 1% | 17
COc1ccc(NC(=O)c2ccccc2-c2ccccc2)cc1 | -4% | 18 | -12% | 6% | -7
CCOC(=O)c1cc2c(cn1)[nH]c1ccccc12 | -33% | 59* | 3% | -6% | 27*
O=C(Nc1ccc(Cl)c(Cl)c1)c1ccncc1 | -85% | 101* | -11% | -18% | 31*
O=C(Nc1ccc(Cl)c(Cl)c1)c1ccc(Cl)c(Cl)c1 | 4% | 89* | -25% | -13% | 50*
Cc1ccc(-n2c(-c3ccc(Br)cc3)nc3c(cnn3-c3ccccc3)c2=O)cc1 | / | / | / | 1% | /
CCOC(=O)c1cnc(Nc2nc3ccccc3o2)nc1CN1CCN(c2ccccc2)CC1 | -1% | / | / | / | /
FC(F)(F)c1ccccc1/C=N/Nc1ccccn1 | / | 59* | -44% | -3% | 25*
SMILES | NS1 function inh | Shiga inhibitor | AmpC inh no detg | AmpC detergent | CHX counter
CCn1c(=O)c(C(=O)Nc2ccccc2S(N)(=O)=O)c(O)c2ccccc21 | -7% | 45 | 4% | -10% | 12*
c1ccc2c(c1)nc(Nc1ccc3c(c1)OCO3)c1nnnn12 | ? | 130* | -18% | 1% | 39*
COc1cc(Cl)c(NC2=CC(=O)C(=O)c3ccccc32)c(OC)c1 | / | / | -14% | 6% | /
Nc1nc(CSc2nc3ccccc3s2)nc(Nc2ccccc2)n1 | 7% | -14 | -12% | -8% | 21*
CCOC(=O)c1ccc2c(c1)N(Cc1cccc([N+](=O)[O-])c1)C(=O)c1ccccc1S2 | / | / | / | 5% | /
Nc1nnc(SCc2cn3cc(Cl)ccc3n2)s1 | 0% | 84* | -12% | 0% | 28*
COc1ccc(NC(=O)c2ccc3snnc3c2)cc1OC | / | / | / | 1% | /
CCn1c(O)c(N=Nc2ccc3ccccc3n2)c2ccccc21 | -5% | 81* | 5% | -5% | 39*
O=C(Cc1ccc(Cl)cc1)NC1CCCCCC1 | 1% | 21 | -15% | -9% | 20*
CCc1ccc(NC(=O)CSc2nc(=O)n(Cc3ccncc3)c3c2CCC3)cc1 | / | / | / | 0% | /
CCOc1ccc(C(=O)Nc2ccccc2OC(F)F)cc1 | / | 65* | -12% | -10% | 10

From PubChem
